Screens deposited in PubChem BioAssay by National Center for Advancing Translational Sciences (NCATS).
BAZ2B inh = blocks human BAZ2B; AlphaScreen BAZ2B-H3K14Ac peptide displacement; Potency, µM (titrated, usually from 114 µM), for the others: top-dose activity change, negative = inhibition, hits mostly inhibitors; 4.4% of 360,000 active; AID 504333; further: potency means the concentration at half of the fitted maximal effect; on the % scale 0 is the no-effect control and ±100 the full control effect; nearly all actives have a fitted effect of over 60% in size
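BAZ2B (50 nM) with biotin-H3(5-23)K14Ac peptide (50 nM) in PBS pH 7.4, 0.01% Tween-20, preformed 30 min, then compound 30 min at room temperature; top concentration 110uM. AlphaScreen streptavidin donor/nickel chelate acceptor beads (10 ug/mL final), 20 min dark, signal read.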
L3MBTL1 inh = L3MBTL1 (human) inhibition | Potency, µM (highest dose often 57.1 µM), inactives show at the top dose activity, negative = inhibition, actives largely listed as inhibitors | 0.66% of 230,000 active | AlphaScreen L3MBTL1–H3K9me1 peptide binding; further: potency means the concentration at half of the fitted maximal effect; on the % scale 0 is the no-effect control and ±100 the full control effect; nearly all actives have a fitted effect of over 60% in size
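AlphaScreen assay: L3MBTL1 (50 nM final) was preincubated 30 min at room temperature with biotinylated H3(1-15)K9me1 peptide (75 nM final), then 30 min with library compounds; streptavidin donor and nickel chelate acceptor beads (10 ug/mL final) added, 30 min dark.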
PI5P4K alpha inh = inhibitors of human PI5P4K alpha. max response, %. P48426. AID 652105. 1.2% of 330,000 active. PI5P4Kalpha enzyme, ADP-Glo luminescence, 60 min; active compounds read low; active means max response of -50% or lower; inconclusive means between -30% and -50%; inactive means -30% or higher; further: value at the top dose of about 77 µM; on the % scale 0 is the no-effect control and ±100 the full control effect
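ADP-Glo luminescence end-point read after a 60 min room-temperature kinase reaction of PI5P4Kalpha plus substrate, initiated with ATP at 5 microM final. Buffer: 0.038 M HEPES pH 7.4, EGTA, 0.1% CHAPS, 5% DMSO.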
HP1b chromo inh = inhibitors of HP1-beta chromodomain binding to methylated histone tails; P83916; AlphaScreen HP1-beta / biotin-H3K9me3 peptide binding; Potency, µM (titrated, usually from 114 µM), for the others: at the top dose activity change, negative = inhibition, usual class: inhibitors; 0.56% of 390,000 active; further: potency means the concentration at half of the fitted maximal effect; nearly all actives have a fitted effect of over 70% in size
Target sequence (P83916 whole entry, looked up): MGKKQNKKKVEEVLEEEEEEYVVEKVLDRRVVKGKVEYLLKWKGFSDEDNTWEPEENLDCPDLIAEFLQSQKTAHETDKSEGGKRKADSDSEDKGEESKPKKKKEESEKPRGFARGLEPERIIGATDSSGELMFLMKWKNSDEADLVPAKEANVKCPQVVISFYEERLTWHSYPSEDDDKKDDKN
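Compound inhibition of the preformed complex between 50 nM HP1-beta and 50 nM biotinylated H3K9me3 peptide was read by AlphaScreen. Buffer was PBS pH 7.4 with 0.01% Tween-20. Incubations ran 30 min at room temperature, with 10 ug/mL donor/acceptor beads.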
JMJD2A Tudor = JMJD2A Tudor domain (human) inhibition. 4.4% of 390,000 active. O75164. AlphaScreen JMJD2A-Tudor / H3K4me3 peptide binding. Potency, µM (titrated, usually from 114 µM), for the others: at the top dose activity change, negative = inhibition, usual class: inhibitors; further: potency means the concentration at half of the fitted maximal effect; on the % scale 0 is the no-effect control and ±100 the full control effect; nearly all actives have a fitted effect of over 50% in size
JMJD2E inh = blocks human JMJD2E demethylase activity; Potency, µM (top dose mostly 57.1 µM), for inactives: at the highest dose activity change, negative = inhibition, actives largely listed as inhibitors; 1.6% of 230,000 active; JMJD2E catalytic domain, FDH-coupled NADH fluorescence (FDH is formaldehyde dehydrogenase); B2RXH2; AID 2147; active means well fitted inhibition curve with a large enough effect, not every such curve was filed as active; inconclusive means small, poorly fitted or top-dose-only effect, or another doubt; inactive means no such curve, though single readings can be large or run the other way;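 further: potency means the concentration at half of the fitted maximal effect; 0% = wells with enzyme and -100% = buffer wells without enzyme; nearly all actives have a fitted effect of over 50% in size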
Target sequence (B2RXH2 1-337 limits assumed): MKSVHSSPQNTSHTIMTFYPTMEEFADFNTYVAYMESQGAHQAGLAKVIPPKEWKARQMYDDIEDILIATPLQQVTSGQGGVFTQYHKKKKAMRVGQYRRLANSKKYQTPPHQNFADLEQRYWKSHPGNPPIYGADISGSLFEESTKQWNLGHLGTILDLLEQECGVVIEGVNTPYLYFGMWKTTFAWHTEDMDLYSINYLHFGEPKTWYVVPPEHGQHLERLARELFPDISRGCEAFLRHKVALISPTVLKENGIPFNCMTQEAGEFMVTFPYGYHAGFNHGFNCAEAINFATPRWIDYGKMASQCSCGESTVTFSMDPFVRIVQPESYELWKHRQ
Starred values were filed as active, the others as inactive; ? = inconclusive; · = not tested or not shown; ! = not confirmed by another sample; [ ] = remark or other dose. A selection: hits, their analogues and other compounds. The true share with any hit is near 5.7%. Unless noted, the call rests on the fitted dose curve; in most records, active means well fitted inhibition curve with a large enough effect; inconclusive means small, poorly fitted or top-dose-only effect; inactive means no such curve, though single readings can be large or run the other way.

SMILES	BAZ2B inh	L3MBTL1 inh	PI5P4K alpha inh	HP1b chromo inh	JMJD2A Tudor	JMJD2E inh
Cc1cccc(NC(=O)CSc2nnc(-c3ccco3)c(-c3ccco3)n2)c1	50µM*	?	-61*	?	40µM*	-19%
Cc1cccc(-c2nc(CN3CCCC(C(=O)N4CCN(c5cc(Cl)ccc5C)CC4)C3)c(C)o2)c1 (stereo unspecified)	?	·	·	1%	-33%	·
Cc1ccccc1OCc1nc2c3cnn(-c4cccc(F)c4)c3ncn2n1	0%	·	·	34%	1%	·
O=C(COc1cc(F)ccc1[N+](=O)[O-])N1N=C(c2cccs2)CC1c1ccco1 (stereo unspecified)	-37%	-24%	-20	11%	?	·
CC(=O)Nc1ccc(OC(F)(F)C(F)F)c(NC(C)=O)c1	?	·	·	8%	-12%	2%
CN(CC(=O)Nc1cccc(F)c1)C(=O)CNS(=O)(=O)c1ccc(N(C)C)c([N+](=O)[O-])c1	71µM*	-3%	-15	-12%	?	·
COc1ccc(C2C3=C(N=CN(CCN4CCOCC4)C3N)Oc3ccccc32)cc1OC (stereo unspecified)	·	·	·	·	-18%	·
COc1cc(C)cc(C(=O)O)c1C1=C(O)c2cccc(O)c2C(=O)C1=O	56µM*	·	-78*	-24%	79µM*	?
COc1ccc2c(CCNC(N)=S)c[nH]c2c1	89µM*	·	-4	-18%	20µM*	-23%
COc1cc([N+](=O)[O-])cc(/C=N/NC(=O)c2cccnc2)c1O	18µM*	14µM*	-13	13%	22µM*	8.9µM*
CN(C)c1ccc(C(c2ccc(N(C)C)cc2)C(O)c2ccccc2)cc1 (stereo unspecified)	·	·	-6	?	22µM*	·
O=C(CN1CCN(S(=O)(=O)c2ccc(F)cc2)CC1)c1ccc(O)c(O)c1	?	·	-4	18%	?	4.5µM*
N#Cc1ccc(C(=O)Nc2nnc(-c3ccccn3)o2)cc1	8.9µM*	-15%	-14	16%	?	?
COc1cc(CN2CCN(c3cccc(C)c3C)CC2)cc([N+](=O)[O-])c1O	50µM*	-11%	-11	?	2.2µM*	?
COC(=O)c1c(-c2cccs2)csc1NC(=O)COc1ccc(C)cc1	-13%	·	·	-7%	-2%	·
CC(=O)c1c(C)n(-c2cccc(C)c2)c2ccc(OC(=O)COc3ccccc3)cc12	0%	·	·	62%	-12%	·
CCOc1ccc(C2=Nn3c(nnc3-c3ccco3)SC2)cc1	-3%	-4%	·	18%	-16%	-5%
Cc1ccc2c(CNC3CCCCC3)c(C(=O)O)n(Cc3ccc(F)cc3)c2c1	-4%	·	·	36%	9%	·
COc1ccc(CCNCC(=O)Nc2ccc(OC(F)(F)F)cc2)cc1OC	?	-4%	9	?	20µM*	·
COc1ccc(/C=C/C(=O)c2ccc(OC)cc2OC)cc1	-11%	-5%	5	33%	-11%	-16%
COc1cc(O)c(C(CCN2CCCCC2)c2ccc(N(C)C)cc2)c(OC)c1 (stereo unspecified)	?	·	-1	?	40µM*	2%
O=C(NNc1ccccc1[N+](=O)[O-])Nc1ccc(Cl)c(Cl)c1	?	-2%	9	5%	-15%	-29%
CCCCNC(=S)Nc1ccccc1Cc1ccccc1	50µM*	-7%	-4	13%	-25%	-3%
COc1ccccc1CNCc1ccc2c(c1)OCO2	·	·	1	·	·	·
CCOc1ccc(C2C(C(=O)c3ccc(C)o3)=C(O)C(=O)N2Cc2cccnc2)cc1 (stereo unspecified)	-27%	·	-3	·	89µM*	·
COC(=O)c1c(N)n(-c2ccc(OC)c(Cl)c2)c2nc3ccccc3nc12	2%	·	·	28%	3%	·
CCc1nnc2c(NCCc3ccc(OC)c(OC)c3)nc3ccccc3n12	?	·	-18	10%	32µM*!	·
CCOC(=O)/C(C#N)=C/c1cc2ccccc2nc1N1CCOCC1	-31%	15%	1	43%	-1%	3%
